Cell viability data for 40 molecules are collected here from the supplement of paper PMC10981050.

Where a name gives a salt, the structure may show the parent alone.

Broadly, the cell viability is a read-out of living cells in per cent, often relative to untreated cells.

The subject of this experiment is K562. Put plainly: cell viability relative to vehicle control; higher = less cytotoxic. As to conditions: 10 µM; SRSF2 genotype: SRSF2 wt/wt. Put shortly:
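Each screen used CRISPR-edited mutant and wild-type clones from four leukaemia lines. Compounds were acoustically dispensed at a single 10 µM dose, and CellTiter-Glo luminescence was read after 48 h with the supernatant first removed. Viability was analysed in Genedata Screener and given as percent of the on-plate vehicle control.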
For `C#Cc1cccc(Nc2ncnc3cc(OCCOC)c(OCCO)cc23)c1` [OSI-420 (Desmethyl Erlotinib)], the cell viability was determined as 44.4%.
With `O=C(O)Cc1ccccc1Nc1c(Cl)cccc1Cl` [Diclofenac Sodium] the figure was 102%.
For `CC[C@H](C)C(=O)O[C@H]1C[C@@H](C)C=C2C=C[C@H](C)[C@H](CC[C@@H]3C[C@@H](O)CC(=O)O3)[C@H]21` [Lovastatin (Mevacor)], the cell viability was found to be 68.8%.
On to `Clc1ccc2c(c1)CCc1cccnc1C2=C1CCNCC1` [Desloratadine], for which the cell viability stood at 93.2%.
The figure for `CNCCCC12CCC(c3ccccc31)c1ccccc12` [Maprotiline hydrochloride] is 71.2%; for `NC(=O)OCC(COC(N)=O)c1ccccc1` [Felbamate] it is 94.4%; for `CCN(CC)CCOCCOC(=O)C1(c2ccccc2)CCCC1` [Pentoxyverine Citrate] it is 108%.
With `Cn1cc(C2=C(c3ccc(Cl)cc3Cl)C(=O)NC2=O)c2ccccc21` the figure was 94.2%; with `Clc1ccc(C(Cn2ccnc2)OCc2ccc(Sc3ccccc3)cc2)c(Cl)c1` (stereo not given) [Fenticonazole nitrate], 63.8%; with `CC1(C)CCC(CN2CCN(c3ccc(C(=O)NS(=O)(=O)c4ccc(NCC5CCOCC5)c([N+](=O)[O-])c4)c(Oc4cnc5[nH]ccc5c4)c3)CC2)=C(c2ccc(Cl)cc2)C1` [Venetoclax (ABT-199, GDC-0199)], 76%.
The figure for `C[N+]1(C)CCCC1C(=O)[O-]` (stereo not given) [Stachydrine] is 105%; for `CC1(C)[C@@H](O[C@H]2O[C@H](C(=O)O)[C@@H](O)[C@H](O)[C@H]2O[C@@H]2O[C@H](C(=O)O)[C@@H](O)[C@H](O)[C@H]2O)CC[C@]2(C)[C@H]3C(=O)C=C4[C@@H]5C[C@@](C)(C(=O)O)CC[C@]5(C)CC[C@@]4(C)[C@]3(C)CC[C@@H]12` [Dipotassium glycyrrhizinate] it is 102%; for `C[C@H](NC(=O)CCc1nc2ccccc2c(=O)[nH]1)c1ccccc1` it is 108%.
For `N#CC(=Cc1cn(-c2ccccc2)c2ccccc12)C(=O)O`, the cell viability worked out at 93.5%.
With `COc1cc2nc(N3CCN(C(=O)C4CCCO4)CC3)nc(N)c2cc1OC` (stereo not given) [Terazosin HCl] the figure was 96.6%.
The figure for `C[C@@H]1CC(=O)NN=C1c1ccc(NN=C(C#N)C#N)cc1` [Levosimendan] is 99.4%; for `Cn1c(-c2ccccc2C(F)(F)F)nnc1C12CCC(c3noc(C4CC(F)(F)C4)n3)(CC1)CC2` it is 84.7%; for `CCCCCCCCCCCCCCCC(=O)OCC(O)C1OC(=O)C(O)=C1O` [L-Ascorbyl 6-palmitate] it is 98.7%.
The figure for `OC[C@H]1O[C@@H](Oc2ccc(O)cc2)[C@H](O)[C@@H](O)[C@@H]1O` [Arbutin (Uva, p-Arbutin)] is 95.1%; for `CC[C@H](C)C(=O)O[C@H]1C[C@H](O)C=C2C=C[C@H](C)[C@H](CC[C@@H](O)C[C@@H](O)CC(=O)O)[C@H]21` [Pravastatin sodium] it is 92.3%.
For the molecule `C[C@H]1CNC(=O)c2cnn3ccc(nc23)N[C@H](C)c2cc(F)ccc2O1`, the cell viability amounted to 18%.
With `COc1cc2c(cc1OC(C)C)[C@H](c1ccc(Cl)cc1)N(c1ccc(N(C)C[C@H]3CC[C@H](N4CCN(C)C(=O)C4)CC3)cc1)C(=O)C2` the figure was 68.4%.
The figure for `CSCC[C@H](NC(=O)[C@H](CC(C)C)NC(=O)[C@H](Cc1c[nH]c2ccccc12)NC(=O)[C@H](CCC(N)=O)NC(=O)[C@@H](NC(=O)[C@H](Cc1ccccc1)NC(=O)[C@H](CC(=O)O)NC(=O)[C@H](CCC(N)=O)NC(=O)[C@H](C)NC(=O)[C@H](CCCNC(=N)N)NC(=O)[C@H](CCCNC(=N)N)NC(=O)[C@H](CO)NC(=O)[C@H](CC(=O)O)NC(=O)[C@H](CC(C)C)NC(=O)[C@H](Cc1ccc(O)cc1)NC(=O)[C@H](CCCCN)NC(=O)[C@H](CO)NC(=O)[C@H](Cc1ccc(O)cc1)NC(=O)[C@H](CC(=O)O)NC(=O)[C@H](CO)NC(=O)[C@@H](NC(=O)[C@H](Cc1ccccc1)NC(=O)[C@@H](NC(=O)CNC(=O)[C@H](CCC(N)=O)NC(=O)[C@H](CO)NC(=O)[C@@H](N)Cc1cnc[nH]1)[C@@H](C)O)[C@@H](C)O)C(C)C)C(=O)N[C@@H](CC(N)=O)C(=O)N[C@H](C(=O)O)[C@@H](C)O` [Glucagon HCl] is 113%.
For `CC(=O)O[C@]1(C)CC[C@@]23C[C@H]1C(C)(C)[C@@H]2CC[C@H]3C` [Cedryl acetate], the cell viability came to 104%.
`OC(CN1CCN(c2cccc(Cl)c2)CC1)C(c1ccccc1)c1ccccc1` (stereo not given): the cell viability is 91.3%.
With `C[C@@H]1O[C@@H](OC[C@H]2O[C@@H](Oc3c(-c4ccc(O)c(O)c4)oc4cc(O)cc(O)c4c3=O)[C@H](O)[C@@H](O)[C@@H]2O)[C@H](O)[C@H](O)[C@H]1O` [Rutin (Rutoside)] the figure was 109%; with `CC(C)(F)C[C@H](N[C@@H](c1ccc(-c2ccc(S(C)(=O)=O)cc2)cc1)C(F)(F)F)C(=O)NC1(C#N)CC1` [Odanacatib (MK 0822)], 93.4%.
The figure for `CCCCCCCCCCCCCCCc1cccc(O)c1C(=O)O` [Anacardic Acid] is 84.8%; for `Cc1ccc(NC(=O)Nc2cc(C(F)(F)F)ccc2F)cc1Nc1ccc2c(c1)NC(=O)/C2=C\c1ccc[nH]1` it is 62.1%.
With `COc1ccc(/C=C/C(=O)C2(C(=O)/C=C/c3ccc(OC)c(OC)c3)CCCCC2)cc1OC` the figure was 10.6%.
As for `Cc1ccc(C)c(OCCCC(C)(C)C(=O)O)c1` [Gemfibrozil (Lopid)], the cell viability turned out to be 108%.
With `NC(=O)c1cccc(-c2cccc(OC(=O)NC3CCCCC3)c2)c1` the figure was 96.1%; with `NC(=O)c1noc([C@H](CCCC2CCCCC2)CC(=O)NO)n1`, 83.8%.
The figure for `COC(=O)Nc1nc2cc([S+]([O-])c3ccccc3)ccc2[nH]1` (stereo not given) [Oxfendazole] is 58.5%.
With `Cc1cnc(C(=O)NCCc2ccc(S(=O)(=O)NC(=O)NC3CCCCC3)cc2)cn1` [Glipizide (Glucotrol)] the figure was 91.6%; with `CC(C)c1nc(N(C)S(C)(=O)=O)nc(-c2ccc(F)cc2)c1/C=C/[C@@H](O)C[C@@H](O)CC(=O)O` [Rosuvastatin Calcium], 101%.
`COc1ccc(-c2coc3cc(O)ccc3c2=O)cc1` [Formononetin (Formononetol)]: the cell viability worked out at 86.4%.
Consider `COc1ccc(OC)c(C2C(C#N)=C(N)Oc3n[nH]c(-c4ccc5ccccc5c4)c32)c1` (stereo not given), for which the cell viability came out at 105%.
The figure for `CCN1C(=O)CNc2ncc(-c3ccc(-c4nc[nH]n4)nc3C)nc21` is 23.9%.
With `CN(C)c1ccc2nc3c(C(=O)O)cc(=O)c(O)c-3oc2c1` [Gallocyanine], the cell viability amounted to 77.7%.
